Screening results as filed in PubChem BioAssay.
697 NFkB inh = inhibitors of the PMA/ionomycin-induced NF-kB reporter in 697 B cells; 697 B-cell NF-kB luciferase reporter, 16 h; actives 0.33% (n = 330,000); AID 435022; inhibition, % at 4 µM; in the data active = inhibition above about 35%
CSC inhib = cancer stem cell inhibition; cancer stem cell-like cells viability, luminescence; inhibition, % at 7.5 µM; actives 1.1% (n = 300,000); in the data active = inhibition above about 75%; tested in HMLE shEcad cells
Mdm2 MdmX PPI = disrupts the human Mdm2-MdmX interaction; O15151+Q00987; SaOS-2 split-luciferase Mdm2/MdmX complementation, luminescence; inhibition, % at 8 µM; actives 3% (n = 330,000);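 active = inhibition of at least 50% at 8 µM in the primary screen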
Target sequence (O15151 whole entry, looked up): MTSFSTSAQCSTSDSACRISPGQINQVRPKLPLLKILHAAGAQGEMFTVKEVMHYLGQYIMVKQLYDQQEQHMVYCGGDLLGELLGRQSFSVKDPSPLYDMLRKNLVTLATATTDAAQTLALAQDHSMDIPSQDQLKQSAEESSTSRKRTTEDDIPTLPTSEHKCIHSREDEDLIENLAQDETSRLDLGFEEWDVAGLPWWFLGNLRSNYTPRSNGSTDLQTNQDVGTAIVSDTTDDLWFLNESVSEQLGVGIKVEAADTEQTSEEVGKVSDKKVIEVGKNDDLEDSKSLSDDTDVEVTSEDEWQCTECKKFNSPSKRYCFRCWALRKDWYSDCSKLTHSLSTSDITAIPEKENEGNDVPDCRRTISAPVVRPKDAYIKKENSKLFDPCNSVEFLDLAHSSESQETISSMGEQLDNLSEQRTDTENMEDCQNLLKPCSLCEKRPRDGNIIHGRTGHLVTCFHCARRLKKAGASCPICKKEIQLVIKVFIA
Target sequence (Q00987 whole entry, looked up): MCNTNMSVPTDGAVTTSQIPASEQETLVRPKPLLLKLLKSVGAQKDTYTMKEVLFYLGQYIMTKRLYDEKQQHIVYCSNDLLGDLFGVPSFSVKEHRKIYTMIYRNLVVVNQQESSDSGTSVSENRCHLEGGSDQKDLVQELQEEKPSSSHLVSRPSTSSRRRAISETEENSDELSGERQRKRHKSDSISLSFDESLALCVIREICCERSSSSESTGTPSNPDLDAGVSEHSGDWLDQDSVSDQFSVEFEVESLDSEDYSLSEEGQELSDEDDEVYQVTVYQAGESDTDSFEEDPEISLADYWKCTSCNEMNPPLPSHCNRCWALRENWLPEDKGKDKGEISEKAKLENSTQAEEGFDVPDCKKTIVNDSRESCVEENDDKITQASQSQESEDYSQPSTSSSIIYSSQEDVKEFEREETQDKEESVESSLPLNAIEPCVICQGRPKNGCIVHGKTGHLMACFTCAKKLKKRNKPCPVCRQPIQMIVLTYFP
Jurkat NFkB inh = lowers PMA/ionomycin-induced NF-kB signal in Jurkat cells; inhibition, % at 4 µM; PMA/ionomycin-induced NF-kB luciferase reporter, luminescence; actives 0.53% (n = 330,000); in the data active = inhibition above about 50%
Beta apoptosis = beta cell apoptosis inhibition. actives 0.8% (n = 300,000). INS-1E cytokine-induced death, ATP luminescence, 48 h; percent of positive-control rescue, neutral wells zero. AID 435005. protection from apoptosis, % (no concentration beside the values);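 active = Every replicate reaches about 75%, or at least half do and their mean reaches it too, limit read from the data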;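 also: 0% = cytokine-treated negative control wells and 100% = positive control rescue; higher means more ATP so stronger rescue from cytokine killing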
Gli-Sufu block = Gli-Sufu pathway antagonism | actives 0.74% (n = 340,000) | inhibition, % at 5 µM | Sufu-KO-LIGHT fibroblasts, Gli luciferase reporter luminescence;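 active = inhibition above about 55%, limit read from the data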;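 also: 0% = DMSO-treated cells and 100% = wells with medium but no cells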
697 NFkB conf = inhibitors of the PMA/ionomycin-induced NF-kB reporter in 697 B cells, retest; actives 35% (n = 2,000); AID 449746; inhibition, % at 4 µM; 697 B-cell NF-kB luciferase, 16 h; shares compounds with 697 NFkB inh; in the data active = inhibition mostly above about 28%, no sharp cut-off; inactive = mostly below about 22%
* marks the source's active call; other numbers are inactive results; nt = no result shown. Hits are enriched below; roughly 4.5% of the tested compounds scored in any of these assays.

SMILES	697 NFkB inh	CSC inhib	Mdm2 MdmX PPI	Jurkat NFkB inh	Beta apoptosis	Gli-Sufu block	697 NFkB conf
NC1=NC(=O)/C(=C/c2cc(Br)c(O)c(Br)c2)S1	7.4	1.9	12.2	-6.0	-0.3	-0.9	nt
Cc1c(CCC(=O)N2CCC[C@H]2C(=O)O)c(=O)oc2cc3oc4c(c3cc12)CCCC4	60.1*	0.3	5.9	-21.6	-1.8	6.9	41.7*
O=C1CSC(c2cccc(F)c2)N1c1ccccc1 (centres undefined)	9.4	-2.8	4.9	3.7	nt	3.0	nt
CC(=O)N[C@H]1[C@H](OC2CCCCC2)O[C@H](COC(C)=O)[C@@H](OC(C)=O)[C@@H]1OC(C)=O	10.8	4.0	6.1	-0.5	-9.7	5.6	nt
COc1ccccc1Nc1nc(-c2ccccc2)nc2ccccc12	-8.2	38.4	6.3	15.2	-1.5	-15.6	nt
C=CCC(O)(CC=C)CNC(=O)c1ccc(OC)c(OC2CCN(C(C)=O)CC2)c1	0.8	nt	-4.5	-5.0	nt	nt	nt
CSc1ccc(/C=N/Nc2ccc(Cl)c(C(=O)O)c2)cc1	-370.0	-15.7	-224.7	-114.0	-16.2	-197.0	-26.1
O=C(NC(=O)c1ccccc1)OCCN1C(=O)c2ccccc2C1=O	7.7	-11.4	17.8	5.8	-0.7	-6.7	nt
Oc1ccc(/C=N/NC(=S)N2CCOCC2)cc1	-34.7	21.8	13.2	-27.8	9.5	19.3	nt
COc1ccc(-c2ccc(N(C)C)cc2)cc1[C@H]1[C@H]2C=CC[C@@H](C)[C@@H]2C(=O)N1Cc1ccccc1	51.0*	34.4	25.0	8.8	1.7	7.3	36.2*
c1ccc(-c2ccc(-c3nc(-c4ccncc4)no3)cc2)cc1	-300.9	2.6	-45.9	-93.9	-5.3	-81.6	-259.6
CCc1ccc(Nc2n[n+](-c3ccccc3)c(-c3ccc(OCc4ccccc4)cc3)s2)cc1	-66.3	26.7	25.7	8.9	59.9	51.7	nt
COc1ccc2[nH]c3nc(SC(C)C)nnc3c2c1	-328.3	-12.2	-24.1	-130.0	0.4	-129.9	-342.8
CC(C)(C)c1ccccc1NC(=O)NC1CCN(Cc2c(F)cccc2Cl)CC1	-16.1	5.8	-0.9	-0.9	-5.4	-13.5	nt
COc1ccc(NC(C)=O)cc1CP(=O)(c1ccccc1)c1ccccc1	9.5	-14.5	17.9	11.6	1.1	2.3	nt
CCn1c(=O)cc(OCC(=O)Nc2ccc(OC)c(OC)c2)c2ccccc21	35.8*	-2.2	30.1	6.6	-7.1	-24.1	37.4*
O=C(CSc1ncn[nH]1)Nc1ccc(Cl)c(Cl)c1	35.2*	-17.1	19.2	5.2	-7.2	5.0	17.1
CCCCn1c(=O)c2c(nc3n2CCCN3Cc2ccccc2)n(C)c1=O	-13.5	nt	19.7	-6.0	nt	5.8	nt
O=[N+]([O-])c1cc(-c2ccccc2)cc([N+](=O)[O-])c1O	nt	nt	nt	nt	nt	8.9	nt
COc1cccc(C2C(C(=O)c3cccs3)=C(O)C(=O)N2CCN2CCOCC2)c1OC (centres undefined)	7.0	nt	-1.3	-13.1	nt	22.2	nt
CCCCN(C(=O)c1c(CC)noc1C)c1c(N)n(CCC)c(=O)[nH]c1=O	7.6	-11.6	-6.1	7.1	1.0	-8.7	nt
COc1cccc(/C=N/NC(=O)C(=O)N/N=C/c2cccc(OC)c2O)c1O	nt	nt	nt	nt	nt	18.1	nt
COc1ccc2cc3c(N)c(C(=O)N4CCCC4)sc3nc2c1	4.0	-1.0	-46.2	0.4	-0.6	-13.5	nt
O=C(Oc1ccc(Cl)c2ccccc12)N1CCCCC1	-48.0	-7.8	-17.8	-31.8	-3.8	-12.5	nt
Cc1c(CCC(=O)O)c(=O)oc2cc3oc4c(c3cc12)CCCC4	40.3*	-19.5	-28.6	0.9	-10.3	18.0	35.2*
SMILES	697 NFkB inh	CSC inhib	Mdm2 MdmX PPI	Jurkat NFkB inh	Beta apoptosis	Gli-Sufu block	697 NFkB conf
COc1cccc(CN(c2ccccc2C(=O)O)S(=O)(=O)c2ccc(C)cc2)c1	nt	nt	nt	nt	nt	16.0	nt
CCOc1ccccc1NC(=O)C(=O)N/N=C/c1ccc([N+](=O)[O-])cc1	39.3*	-2.1	20.9	2.0	1.8	36.3	19.8
CCC(=O)N(C1=C(NC)C(=O)c2ccccc2C1=O)C(C)C	51.7*	-2.7	-30.4	35.1	45.4	-3.9	47.1*
O=C(Nc1ccnn1C1CCN(Cc2cccc(OCCO)c2)CC1)C1CC1	1.5	-12.3	21.5	-15.6	nt	6.7	nt
O=C(COC(=O)CNS(=O)(=O)/C=C/c1ccccc1)Nc1cc(S(=O)(=O)N2CCCCC2)ccc1Cl	-3.4	-5.2	3.9	0.0	-4.7	-4.8	nt
CC(=O)c1ccc(OCCCC(=O)N2CCN(S(=O)(=O)c3ccc(C(C)C)cc3)CC2)cc1	-14.7	-4.1	-0.7	22.8	nt	20.2	nt
O=C(c1ccc2nc(Cc3ccccc3F)oc2c1)N1CC[C@H](O)C1	-2.0	5.5	2.3	-9.0	-2.4	-41.6	nt
CCCCC(=O)Nc1cc2nn(-c3ccc(OC)cc3)nc2cc1C	-170.2	-2.2	-10.2	-119.5	-0.2	-66.3	nt
CCc1ccc(NC(=O)c2cccnc2)cc1	-30.1	-10.9	-4.6	-51.4	27.0	-43.5	nt
Cc1ccc(S(=O)(=O)N2CCCCC2CCNC(=O)C(=O)NCc2ccncc2)cc1 (centres undefined)	53.1*	7.4	-34.2	-1.9	21.5	18.4	52.3*
COc1ccc(C(=O)NCCc2nnc3ccc(SCC(=O)Nc4cc(C)on4)nn23)cc1	-41.7	-8.3	-20.3	-2.5	0.4	7.2	nt
CC(=O)c1ccc(N2CCN(S(=O)(=O)c3ccc4ccccc4c3)CC2)cc1	-7.8	4.4	9.1	-10.4	-9.1	9.1	nt
Cc1ccc(/C=C2\SC(=S)N(CCC(=O)NNC(=O)c3cccc(O)c3)C2=O)cc1	40.2*	14.1	11.7	6.1	0.1	2.8	11.7
COc1cc(C(=O)Nc2nc(OC)c(-c3ccccc3)c(OC)n2)cc(OC)c1OC	37.8*	2.0	39.7	19.1	13.0	2.2	19.6
O=C(Nc1ccc2c(c1)OCCO2)C(=O)c1c[nH]c2ccccc12	-376.8	106.7*	-66.2	-63.1	19.0	15.8	-465.9
O=C(Nc1nc2nc(-c3ccccc3)cc(-c3ccccc3)n2n1)c1ccco1	46.8*	-8.2	37.3	7.7	4.7	-4.3	30.4*
CC1CN(CC(=O)Nc2nc3ccccc3s2)CC(C)O1 (centres undefined)	-16.1	-6.5	-14.6	-2.6	4.2	-8.7	nt
COc1ccc(CNc2ncnc3sccc23)cc1OC	-8.5	2.0	17.3	30.4	54.2	30.1	nt
O=C(CCN1C(=O)C2CCCCC2C1=O)Nc1ccc(Br)cc1F (centres undefined)	-14.7	9.9	13.7	7.9	-3.4	-23.6	nt
COc1cccc(/C=C2\SC(=S)N(CCCC(=O)Nc3ccc(C(=O)O)cc3)C2=O)c1	53.4*	-9.7	23.7	17.0	-7.6	18.5	60.6*
O=C(NCCC1CCCCN1S(=O)(=O)c1ccccc1)C(=O)NCc1ccncc1 (centres undefined)	34.2	-2.5	-19.6	-10.3	nt	44.9	nt
COc1ccc(/C=N/n2nnnc2N)c(OC)c1	4.8	-7.5	8.4	0.6	-7.0	-17.2	nt
CCOc1ccc2nc(NC(=O)c3ccco3)sc2c1	-327.2	65.3	-92.3	-111.7	26.7	nt	-288.1
